Data on 55 sequences can be found in the supplement of paper PMC10338343.

Assay [1] has as its system MILI (PIWIL2) piRISC loaded with L1MC piRNA (26 nt). Nature of the assay: pre-steady-state target cleavage rate (min^-1); guide: L1MC piRNA 5'p-UAACUAAAUACUAUGCAAGCUGUAGG; higher = faster piRNA-guided slicing of the target. Summed up:
(§1)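 A burst-and-steady-state fit was used to obtain the pre-steady-state cleavage rate. The input data were sequencing reads of uncleaved targets, normalised to depth and to weakly complementary targets, from a […] transcribed, DNA-blocked target RNA library mixed with 1 nM active affinity-purified piRISC holding one synthetic guide, with or without 500 nM GTSF1 partner protein, in HEPES–potassium acetate buffer at 33 °C for 0–8 or 0–960 min. Three trials were pooled and k3 was capped at 0.0001 min^-1.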

Assay [2] relates to EfPiwi piRISC loaded with L1MC piRNA (26 nt). Nature of the assay: pre-steady-state target cleavage rate (min^-1); auxiliary factor: 500 nM Ephydatia muelleri Gtsf1; guide: L1MC piRNA 5'p-UAACUAAAUACUAUGCAAGCUGUAGG; MIWI and MILI are mouse PIWI proteins and EfPiwi is from a freshwater sponge; tags in brackets are library labels; higher = faster piRNA-guided slicing of the target. In a few lines: as §1
Setting [3] is: auxiliary factor: 500 nM mouse GTSF1.

± gives the standard deviation.

Regarding UCCUGCAUGAGCUUGCAUAGUAUUUACAAA, the “pre-steady-state target cleavage rate” value in assay [1] (setting [3]) worked out at 0.0926 ± 0.026; in assay [2], 0.00266 ± 0.0017.
In the case of UCCUGCUACAGCUUGCAUACGUAUUUAGUUA, the “pre-steady-state target cleavage rate” value in assay [1] (setting [3]) is 0.00697 ± 0.0042; in assay [2], 0.00225 ± 0.0022.
UCCUCCUACAGCAUGCAUAGUAUUUACAAA: the “pre-steady-state target cleavage rate” value in assay [1] (setting [3]) turned out to be 0.205 ± 0.037; in assay [2], 0.00397 ± 0.0026.
In the same order, the values of UCCUCCUACAGCUUGCAUAGUAUUGAGUUA are 0.133 ± 0.026 and 0.00534 ± 0.002.
In the same order, the values of UCCUGCAACAGCUUGCAUAGAAUUUAGUUA are 0.0925 ± 0.023 and 0.00434 ± 0.0021.
For UCCUCGUACAGCUUGCAUAGUAUUUAGAAA, the “pre-steady-state target cleavage rate” value stood at 0.131 ± 0.024 in assay [1] (setting [3]) and 0.00711 ± 0.0033 in assay [2].
The matching figures for UCCUGGAUGUGCUUGCAUAGUAUUUAGCUUA: 0.113 ± 0.028 and 0.00517 ± 0.003.
For UCCUGGAUGUCCUUGCAUAGUAUUUAGAAA, the “pre-steady-state target cleavage rate” value turned out to be 0.0838 ± 0.021 in assay [1] (setting [3]) and 0.00278 ± 0.0022 in assay [2].
In the same order, the values of UCCUGGUACAGCUUGCAAAGUAUUUUGUUA are 0.0563 ± 0.014 and 0.00296 ± 0.0029.
With UCCUCCUACAGCUUGCAUACGUAUUUAGUUA, the “pre-steady-state target cleavage rate” value came to 0.00561 ± 0.0046 in assay [1] (setting [3]) and 0.0035 ± 0.0025 in assay [2].
The matching figures for UCCUCCUACAGGUUGCAUAGUAUUUAGAUA: 0.123 ± 0.017 and 0.00362 ± 0.00095.
Regarding UCCUGCUACAGCUUGCAUAGUAUAAUCAAA, the figures for the “pre-steady-state target cleavage rate” value in assay [1] (setting [3]) and in assay [2] were 0.0335 ± 0.013 and 0.00391 ± 0.0037, respectively.
Take UCCUGGAACAGCUUGCAUUGUAUUUAGAUA: the entries for the “pre-steady-state target cleavage rate” value in assay [1] (setting [3]) and in assay [2] were 0.149 ± 0.019 and 0.00313 ± 0.0017, respectively.
The matching figures for UCCUGGAACAGCUUGCAUAGUAUUUCGUUA: 0.0829 ± 0.02 and 0.0025 ± 0.0013.
In the same order, the values of UCCUGGAUGAGCUUGCAUAGUAUUUACUAA are 0.00674 ± 0.0044 and 0.00198 ± 0.002.
In the same order, the values of UCCUGCUACAGCUUGCAUAGAAUUAAGUUA are 0.048 ± 0.012 and 0.00288 ± 0.0022.
For UCCUGGUAGAGCUUGCAUAGUAUUUAGAAA, the “pre-steady-state target cleavage rate” value is 0.128 ± 0.028 in assay [1] (setting [3]) and 0.00392 ± 0.0022 in assay [2].
In the same order, the values of UCCUGCUACAGCUUGCAUACUAUUUAGUAA are 0.0862 ± 0.018 and 0.00476 ± 0.0026.
For UCCUGCUACAGGUUCCAUAGUAUUUAGUUA, the “pre-steady-state target cleavage rate” value in assay [1] (setting [3]) came to 0.00943 ± 0.0066; in assay [2] it was 0.00222 ± 0.0021.
On to UCCUGCUACAGCUUGCAUACAAUUUAGUUA, for which the “pre-steady-state target cleavage rate” value in assay [1] (auxiliary factor: none (no GTSF1)) was 0.00287 ± 0.0025; in assay [2], 0.00307 ± 0.0028.
Take UCCUCCUACAGGUUGCAUAGAAUUUAGUUA: the entries for the “pre-steady-state target cleavage rate” value in assay [1] (setting [3]) and in assay [2] were 0.0405 ± 0.0092 and 0.0062 ± 0.0014, respectively.
In the same order, the values of UCCUCCUACAGCUUGCAUAGUAUUUAGAUUA are 0.122 ± 0.022 and 0.0103 ± 0.0044.
In the same order, the values of UCCUGGAUCAGCUUGCAUAGUAUAUAGUAA are 0.189 ± 0.019 and 0.00291 ± 0.0023.
In the same order, the values of UCCUGCUACAGCUUGCAUAGUAUUUUGAAA are 0.112 ± 0.029 and 0.0045 ± 0.0018.
Consider UCCUCCUACAGCUUGCAUAGUAUAUAGAAA, for which the “pre-steady-state target cleavage rate” value was 0.105 ± 0.028 in assay [1] (setting [3]) and 0.00329 ± 0.0015 in assay [2].
The matching figures for UCCUGCUACAGCUUGCAUACUAUUAAGUUA: 0.0719 ± 0.018 and 0.00453 ± 0.0019.
As for UCCUCCUACAGCUUGCAUAGUAUAUAGUAA, the “pre-steady-state target cleavage rate” value stood at 0.147 ± 0.023 in assay [1] (setting [3]) and 0.00441 ± 0.002 in assay [2].
In the same order, the values of UCCUGCUACAGCUUGCAUAGUUAAUAGUUA are 0.0263 ± 0.0097 and 0.00347 ± 0.0032.
The matching figures for UCCUGGAUGAGCUUGCAUAAUAUUUAGUUA: 0.266 ± 0.035 and 0.00543 ± 0.0021.
On to UCCUGCUACAGCUUGCAAACUAUUUAGUUA, for which the “pre-steady-state target cleavage rate” value in assay [1] (setting [3]) was found to be 0.048 ± 0.012; in assay [2] it was 0.00535 ± 0.002.
The matching figures for UCCUGGAACAGCUUGCAUACUAAUUAGUUA: 0.0355 ± 0.0087 and 0.00305 ± 0.0029.
As for UCCUCCUACAGCUUGCAUAGUUAAUAGUAA, the results for the “pre-steady-state target cleavage rate” value in assay [1] (setting [3]) and in assay [2] were 0.0122 ± 0.0056 and 0.00511 ± 0.003, respectively.
As to UCCUGCUACAGCUUGCUAUAGUAUUUAGUUA, the “pre-steady-state target cleavage rate” value in assay [1] (setting [3]) came to 0.05 ± 0.017; in assay [2], 0.0075 ± 0.002.
As to UCCUGCUACAGCUUGCACUAGUAUUUAGUUA, the “pre-steady-state target cleavage rate” value was determined as 0.0609 ± 0.015 in assay [1] (setting [3]) and 0.00557 ± 0.0023 in assay [2].
With UCCUGGAUCAGCUUGCAUAUUAUUUAGUUA, the results for the “pre-steady-state target cleavage rate” value in assay [1] (setting [3]) and in assay [2] were 0.0736 ± 0.0095 and 0.0367 ± 0.011, respectively.
In the same order, the values of UCCUGGUACAGCUUGCAAAGUAUUUAGUAA are 0.0794 ± 0.014 and 0.00304 ± 0.0024.
Regarding UCCUCCUAGAGCUUGCAUACUAUUUAGUUA, the “pre-steady-state target cleavage rate” value in assay [1] (setting [3]) is 0.101 ± 0.018; in assay [2], 0.00855 ± 0.0026.
In the same order, the values of UCCUCCUACAGCUUGCUUAGUAUUAAGUUA are 0.116 ± 0.018 and 0.00459 ± 0.0031.
The matching figures for UCCUCCUACACGAUGCAUAGUAUUUAGAAA: 0.102 ± 0.021 and 0.00369 ± 0.0021.
The matching figures for UCCUGGAUGAGCUUGCAUAGUAUUUACAUA: 0.0149 ± 0.0065 and 0.00323 ± 0.0028.
On to UCCUGGAACACCAUGCAUAGUAUUUAGUUA, for which the entries for the “pre-steady-state target cleavage rate” value in assay [1] (setting [3]) and in assay [2] were 0.163 ± 0.018 and 0.00616 ± 0.0041, respectively.
The matching figures for UCCUGCUACAGCUUGCAUAGUAAUAAGUUA: 0.238 ± 0.03 and 0.0044 ± 0.002.
UCCUGCUACAGCUUGCAUACUAUUUACUUA: the entries for the “pre-steady-state target cleavage rate” value in assay [1] (setting [3]) and in assay [2] were 0.0359 ± 0.011 and 0.00325 ± 0.0023, respectively.
In the same order, the values of UCCUGGAACAGCUUGCAUAGUAUUUCAGUUA are 0.131 ± 0.028 and 0.00308 ± 0.0026.
The matching figures for UCCUGGAUGAGCUAGCAUAGUAUUUUGUUA: 0.159 ± 0.036 and 0.00327 ± 0.003.
In the same order, the values of UCCUCCUACAGCUUGCAAUCUAUUUAGUUA are 0.0266 ± 0.0058 and 0.00376 ± 0.0036.
For UCCUCCUACAGCUUGCAUAUAUUUAGUUA, the “pre-steady-state target cleavage rate” value in assay [1] (setting [3]) turned out to be 0.0398 ± 0.0083; in assay [2] it was 0.00725 ± 0.0034.
For the sequence UCCUGCUACACCUUCCAUAGUAUUUAGUUA, the “pre-steady-state target cleavage rate” value was 0.0271 ± 0.013 in assay [1] (setting [3]) and 0.00334 ± 0.0022 in assay [2].
Turning to UCCUCCUACAGCUUGCAUACUAUUAAGUUA, the “pre-steady-state target cleavage rate” value in assay [1] (setting [3]) stood at 0.0631 ± 0.019; in assay [2] it was 0.00391 ± 0.0027.
In the case of UCCUGCUACAGCUUGCAUAGUAUUUUCUUA, the “pre-steady-state target cleavage rate” value in assay [1] (setting [3]) is 0.0484 ± 0.01; in assay [2], 0.00359 ± 0.002.
Regarding UCCUCCUACAGCUUGCUAUAGUAUUUAGUUA, the results for the “pre-steady-state target cleavage rate” value in assay [1] (setting [3]) and in assay [2] were 0.0206 ± 0.0064 and 0.00859 ± 0.0032, respectively.
The matching figures for UCCUGGUUGUGCUUGCAUAGUAUUUAGAAA: 0.0381 ± 0.013 and 0.00415 ± 0.0022.
In the same order, the values of UCCUCCUACAGCUUGCUUAGUAUUUAGAAA are 0.091 ± 0.018 and 0.00569 ± 0.0027.
UCCUCCUACAGCUUGCAUAGUAAUUUCAAA: the “pre-steady-state target cleavage rate” value in assay [1] (setting [3]) is 0.182 ± 0.038; in assay [2], 0.00321 ± 0.0026.
On to UCCUGCUUGAGCUUGCAUAGUAUUUUCAAA, for which the “pre-steady-state target cleavage rate” value in assay [1] (setting [3]) was 0.0372 ± 0.013; in assay [2] it was 0.00207 ± 0.0018.
